Screen size: about 330,000 compounds; about 10,000 (3%) were called active.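 Rule for the calls: active = inhibition of at least 50% at 8 µM in the primary screen; inactive = the rest.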 What follows is part of a selection rich in actives, with near analogues and random picks from the rest.
These molecules were tested against Protein Mdm4 (Homo sapiens) + E3 ubiquitin-protein ligase Mdm2 (Homo sapiens) (UniProt O15151+Q00987) (assay: inhibitors of human Mdm2-MdmX association, primary screen, cell-based, luminescence, split luciferase, SaOS-2, uHTS (AID 485346)). Settings: SaOS-2 split-luciferase Mdm2/MdmX complementation, at 8 µM, stronger effect = higher value.
Chain of Protein Mdm4 (Homo sapiens) + E3 ubiquitin-protein ligase Mdm2 (Homo sapiens) (O15151 whole entry, looked up): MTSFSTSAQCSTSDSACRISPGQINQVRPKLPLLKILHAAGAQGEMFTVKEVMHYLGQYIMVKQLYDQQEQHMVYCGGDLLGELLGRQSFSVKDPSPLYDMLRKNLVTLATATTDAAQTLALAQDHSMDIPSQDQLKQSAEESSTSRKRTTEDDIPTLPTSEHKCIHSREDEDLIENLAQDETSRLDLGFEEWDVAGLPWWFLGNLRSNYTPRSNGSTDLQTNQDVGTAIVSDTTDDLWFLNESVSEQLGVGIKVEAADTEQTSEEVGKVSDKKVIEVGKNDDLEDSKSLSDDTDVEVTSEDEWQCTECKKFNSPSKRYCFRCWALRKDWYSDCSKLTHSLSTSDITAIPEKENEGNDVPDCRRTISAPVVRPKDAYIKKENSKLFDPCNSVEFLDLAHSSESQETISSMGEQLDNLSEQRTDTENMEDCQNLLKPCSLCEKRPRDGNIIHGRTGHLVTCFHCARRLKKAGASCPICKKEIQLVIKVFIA
Chain of Protein Mdm4 (Homo sapiens) + E3 ubiquitin-protein ligase Mdm2 (Homo sapiens) (Q00987 whole entry, looked up): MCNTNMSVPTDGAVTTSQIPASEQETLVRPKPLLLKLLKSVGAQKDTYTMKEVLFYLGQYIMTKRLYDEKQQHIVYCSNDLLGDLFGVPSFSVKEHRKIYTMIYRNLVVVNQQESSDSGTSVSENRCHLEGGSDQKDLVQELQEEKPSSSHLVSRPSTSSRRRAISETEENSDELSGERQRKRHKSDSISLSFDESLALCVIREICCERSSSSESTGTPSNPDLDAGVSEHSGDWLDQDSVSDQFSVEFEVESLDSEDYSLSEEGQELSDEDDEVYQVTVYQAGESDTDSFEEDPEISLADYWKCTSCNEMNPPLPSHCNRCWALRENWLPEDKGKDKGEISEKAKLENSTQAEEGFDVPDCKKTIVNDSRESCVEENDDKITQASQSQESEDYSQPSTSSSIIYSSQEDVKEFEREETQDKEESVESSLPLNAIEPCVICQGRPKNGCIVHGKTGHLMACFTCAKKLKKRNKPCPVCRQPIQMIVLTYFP

| SMILES | inhibition |
| --- | --- |
| CNC(=S)N/N=C/c1cn(Cc2ccc(C)cc2)c2ccccc12 | 42.2% (inactive) |
| C/C(=N\NC(=O)c1ccc(CSc2nc(C)cc(C)n2)cc1)C1CCCCC1 | 11.2% (inactive) |
| C/C(=N\NC(=O)c1cc(-c2ccc(O)cc2)nc2ccccc12)c1cccnc1 | -9.48% (inactive) |
| COC(=O)C1=C(Nc2ccc(C)cc2)C=C(C)C(C(=O)OC)C1c1ccc(F)cc1 (stereo not given) | 50.9% (active) |
| CCOc1ccc(NS(=O)(=O)c2ccc(C(=O)NCC(c3ccccc3OC)N3CCCC3)cc2)cc1 (stereo not given) | 38.1% (inactive) |
| CCOP(=O)(OCC)C(Nc1cccc(C)c1)c1ccc(F)cc1 (stereo not given) | -2.51% (inactive) |
| Cc1ccc(C)c(OCCC(=O)OCC(=O)NC(=O)NCc2ccccc2)c1 | 6.63% (inactive) |
| Cc1ccc(N=C2NC(=O)/C(=C/C=C/c3ccco3)S2)cc1C | 7.92% (inactive) |
| O=C(CN1CCCSc2ccccc21)N1CCN(S(=O)(=O)c2ccccc2)CC1 | -4.66% (inactive) |
| CC(=O)c1c(C)[nH]c(C(=O)OCC(=O)NCCC(C)C)c1C | 17.9% (inactive) |
| C=CCn1c(=S)[nH]c2scc(-c3ccco3)c2c1=O | -19.1% (inactive) |
| NC(=O)c1cc2ccccc2o/c1=N/NC(=O)c1cccc(F)c1 | 1.22% (inactive) |
| O=C1CCCC2=C1C(c1ccccc1)n1c(s/c(=C/c3cccc(F)c3)c1=O)=N2 (stereo not given) | -4.28% (inactive) |
| NC(=O)c1sc2nc3c(c(-c4ccccc4)c2c1N)CCC3 | 57.3% (active) |
| O=C(c1ccc(Cl)cc1)N1N=C(c2ccccn2)CC1(O)C(F)(F)F (stereo not given) | 53% (active) |
| CN(NC(=O)c1ccccc1)c1nc2ccccc2nc1C(F)(F)F | 59.8% (active) |
| Cc1cc2oc(C(=O)Nc3c(C)n(C)n(-c4ccccc4)c3=O)c(C)c2cc1Cl | 23.4% (inactive) |
| CCCCc1nc2ccccc2c(=O)n1NC(=O)c1c(O)c2cccc3c2n(c1=O)CC3 | 27% (inactive) |
| CC(=O)NC(Cc1ccc(F)c(F)c1)C(=O)NC1CCN(c2nnnn2-c2ccccc2)CC1 (stereo not given) | 6.6% (inactive) |
| Cc1cc(C)c(S(=O)(=O)N(C)CC(=O)NCC2CCCO2)c(C)c1 (stereo not given) | 0.089% (inactive) |

| SMILES | inhibition |
| --- | --- |
| CCn1cc(C(=O)N[C@@H](C)C(=O)NCCO)c(=O)c2cc3c(cc21)OCO3 | -4.24% (inactive) |
| Cc1ccc2c(c1)C1C[N+](C)(CC(=O)c3ccccc3)CCC1N2C(=O)c1ccccc1Cl (stereo not given) | -17.1% (inactive) |
| COc1ccc(NC(=O)/C(Cl)=C(/Cl)S(=O)Cc2ccc(C)cc2)cn1 (stereo not given) | 91.5% (active) |
| O=C(CN1C(=O)C2C3CCC(C3)C2C1=O)Oc1ccc2ccccc2c1 (stereo not given) | 12% (inactive) |
| CCOC(=O)Cn1c2c(c(-c3ccccc3OC)cc1=O)CCCC2 | -13.8% (inactive) |
| COc1ccc(CN(C)C(=O)c2cc(-c3ccc(C)cc3C)nc3ccccc23)c(OC)c1OC | 68.6% (active) |
| Cc1ccc(C(CC(=O)O)NC(=O)c2ccc(S(=O)(=O)N3CCCC3)cc2)cc1 (stereo not given) | 23.9% (inactive) |
| C=CCSc1nsc(NC(=O)Nc2cccc(C(C)=O)c2)n1 | 94.3% (active) |
| Oc1ccc(Br)cc1/C=N/Nc1ccccn1 | 84.7% (active) |
| CCOC(=O)COn1c(=O)c(-c2ccc(OCC)cc2)[n+]([O-])c2ccccc21 | -23.1% (inactive) |
| COc1ccc(-c2cc3ncccc3cn2)cc1 | -99.3% (inactive) |
| CCN(CC)S(=O)(=O)c1ccc(-c2cn3ccc(C)cc3n2)cc1 | -58.3% (inactive) |
| CCOc1ccccc1NS(=O)(=O)c1cc2c3c(c1)C(C)C(=O)N3CCC2 (stereo not given) | 14.9% (inactive) |
| CSc1nc2c(c(=O)[nH]1)C(c1cccc(Cl)c1Cl)CC(=O)N2 (stereo not given) | -2.71% (inactive) |
| Cc1ccc(-c2csc(-c3cc(C)on3)n2)cc1 | -47.3% (inactive) |
| O=C1NC(c2cc3c(cc2Cl)OCO3)Oc2ccccc21 (stereo not given) | 2.99% (inactive) |
| O=C(COC(=O)CCCN1C(=O)c2cccc3cccc(c23)C1=O)NC1CCS(=O)(=O)C1 (stereo not given) | -2.87% (inactive) |
| CCNS(=O)(=O)c1ccc(NC(=O)Nc2cccc(C(F)(F)F)c2)cc1 | 52.6% (active) |
| O=C(Nc1cc(Cl)ccc1N1CCOCC1)c1ccc(N2CCCC2=O)cc1 | 12.9% (inactive) |
| Cc1ccccc1NC(=O)Nc1ccccc1N1CCCCC1 | 2.88% (inactive) |

| SMILES | inhibition |
| --- | --- |
| O=C(Nc1cccc(Br)c1)c1ccc2snnc2c1 | -3.74% (inactive) |
| Clc1ccc(Cn2ncc3c(NCc4cccnc4)ncnc32)cc1 | 20.9% (inactive) |
| Oc1ccc(/C=N/Nc2nc(-c3ccccc3F)nc3ccccc23)c(O)c1 | 69% (active) |
| COc1ccc(CNc2nnnn2C)cc1 | -2.21% (inactive) |
| CC1CC(C)CN(C(=O)CSc2ccsc2[N+](=O)[O-])C1 (stereo not given) | -7.54% (inactive) |
| Nc1nc(CC(=O)CSc2ccc(Cl)cc2)nc(Nc2ccc(F)cc2)n1 | 81% (active) |
| COc1ccc(-c2nn(C)c(=O)c3ccccc23)cc1CNC(=O)C1CCCCC1 | 13% (inactive) |
| O=C(Oc1ccc(Br)cc1)c1cccnc1 | -5.87% (inactive) |
| COc1cc(N2C(=O)CC3(CCCC3)CC2=O)cc(OC)c1OC | 20% (inactive) |
| CC(C)Nc1ncnc2c1nnn2Cc1ccccc1 | -2.35% (inactive) |
| CC1CN(C(=S)Nc2ccccc2F)CC(C)O1 (stereo not given) | 28.4% (inactive) |
| COc1ccc(C(=O)COC(=O)c2nn(C)c(=O)c3ccccc23)c(OC)c1 | 3.83% (inactive) |
| COc1cc2c(cc1OC)C(C)N(S(=O)(=O)c1cnc(Cl)c(Cl)c1)CC2 (stereo not given) | 80.7% (active) |
| COc1ccc(S(=O)(=O)N2CCN(CC(=O)NCC3(N4CCOCC4)CCCCC3)CC2)cc1 | -0.077% (inactive) |
| CCOC(=O)C(Sc1ncc(C#N)c(N)n1)C(C)C (stereo not given) | 15.2% (inactive) |
| CCCCNC(=O)C(C)N(CCN(C)C)C(=O)CCCCCN1C(=O)NC(c2ccc(Cl)cc2)C(C(=O)OCc2ccccc2)=C1C (stereo not given) | 97.4% (active) |
| C=CCNC(=O)/C(=C\c1cccc([N+](=O)[O-])c1)NC(=O)c1ccccc1 | 22.1% (inactive) |
| CCN(C(=O)COC(=O)CCC(=O)c1cccs1)C1CCCCC1 | 18.7% (inactive) |
| CCN(C(=O)CN1C(=O)/C(=C/c2ccc(F)cc2)SC1=S)C1CCS(=O)(=O)C1 (stereo not given) | -3.51% (inactive) |
| CC(=O)Nc1ccc(Nc2nc3c(S(=O)(=O)c4ccc(C)c(C)c4)nnn3c3ccccc23)cc1 | 23.4% (inactive) |
